Results: the supplement of paper PMC11417369
Over roughly 25,000 sequences, “ln(normalized median fluorescence intensity)” has its median near 9.3; the highest 2% begin near 10. The entries come from a sample that favours the highest values as a whole.

tested on: PF3D7_0420300 AP2 domain 1 (GST-tagged); assay: gcPBM binding intensity (ln(normalized median fluorescence intensity)); higher = stronger DNA binding
Method in brief: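 Alexa488 anti-GST antibody, scanned at 488 nm, detected GST-tagged P. falciparum DNA-binding domains that had been expressed in E. coli and incubated for 1 h on an Agilent 4 × 180k array. The array carried primer-extended double-stranded 36-bp intergenic genomic probes and negative controls. Binding intensity is the highest Masliner-normalised natural-log median intensity across replicate spots of either orientation of each probe.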

Row | Sequence | gcPBM binding intensity (ln)
1 | TATTTTATTTCAAATCTTAATAATTGTAATTCTTCA [XGTACX_negctrl_site442] | 8.91
2 | AGCACAAGCACAAGCACACATTTATATATAAATACA [CACACA_site4642] | 9.42
3 | CAGAAATAGAGATACACACACACATATATTTATGTA [CACACA_site3968] | 10.2
4 | AATATATAAGTGTTGTGTACTAAAGTATTTTCCTAT [XGTACX_site1622] | 9.5
5 | TAGTATAATATGAACACACACACACCCACAAAAAAA [CACACA_site2009] | 10
6 | ATAGTATACGGACACACACACACACCGATATATATA [CACACA_site5032] | 10.3
7 | TATATAAATATACAAACACACATACAAACATATATA [CACACA_site4754] | 9.9
8 | TATATACACAGACACACACACACATACACGCACATA [CACACA_site6909] | 10.3
9 | TAAAAGAAAGCACATACACACACAAAAAAAAAAAAG [CACACA_site8159] | 10.2
10 | CATACCTATAGACACACACACACACGCACGCACAAA [CACACA_site6374] | 10.2
11 | AATAAATATATAAATACACACAAACATACATATATA [CACACA_site9340] | 9.96
12 | CCTTTATAATTGGAAACACACATATAAAGTATATAT [CACACA_site3900] | 9.2
13 | CATACTGTTATAAAATGTACGCATATACACACACAT [XGTACX_site7256] | 9.89
14 | AAAAAAAAAAAAAACACACACACACCCAAATACATA [CACACA_site708] | 9.87
15 | AAAAAAAAAAAAAACACACACACACGCACATATACA [CACACA_site7288] | 10.2
16 | TACAATCTAAAATACACACACACAAACATATATTTA [CACACA_site3702] | 10.2
17 | GTTTGTATGTCCAAATGTACATATGATTTTATGAAA [XGTACX_site6595] | 9.2
18 | TATCTCATAGTATACACACACACACCCACCCATATA [CACACA_site1739] | 10.4
19 | TATATATATATACCTTGTACTTACATTCGCATATAA [XGTACX_site2466] | 9.32
20 | AAAAAAAAAAAAAACACACACACAATAGTATATAAA [CACACA_site957] | 9.94
21 | TATAATAATCCACAAGCACACACACCCACATATATA [CACACA_site8343] | 9.93
22 | TAAAAGGATACATATACACACATATATATATATATA [CACACA_site2791] | 9.32
23 | CTATACAATAAAAATTGTACATACATATATGTTATA [XGTACX_site5309] | 9.17

Row | Sequence | gcPBM binding intensity (ln)
24 | AAAAAACAAAAACACACGCACACAAAAAAAAAAAAA [CACACA_site802] | 9.82
25 | AATTAACCGTGACACACACACATATAAATATAAATA [CACACA_site7790] | 9.86
26 | TTATTTTTTCAAGAATGTACTTACGAATTGTCGTAT [XGTACX_site1363] | 8.78
27 | ATATTAACTTTTATTACACACTCTCAACTTTTATTT [CACACA_site6176] | 9.72
28 | ATACTAAAGAAACACACACACATATATATATAGAAT [CACACA_site100] | 10.3
29 | AAAAAAAAGAAAAACACACACATATATATATAGAAT [CACACA_site1006] | 10.2
30 | AAAAAAAAAAAAAACACACACACAAGAGTATATAAA [CACACA_site6580] | 9.99
31 | AAAAAAAAAAAACACACACACACAAATATATAAAAA [CACACA_site1171] | 10.1
32 | GGAGCACCCAGACACACACACACATATATATATATA [CACACA_site336] | 10.1
33 | TATAGATACATATACACACACACACCCACATATATA [CACACA_site3436] | 10.2
34 | ATAAAAACATAAAAATGTACATATATATATATATAT [XGTACX_site7165] | 9.23
35 | TTTCAAAATGTGTAAAATAAAAATAATATCATTACA [TGCATGCA_negctrl_site521] | 9.08
36 | TTAATTTTTAGAAGAACACACACATATATATTATGA [CACACA_site7969] | 9.59
37 | GGAATAATATAAAACACACACATAAATATAAATATA [CACACA_site3376] | 9.9
38 | GAAAAGAAAAATAAACGTACATAAATATTAACATTA [XGTACX_site8213] | 9.2
39 | ATTTACATAATAAAATGTACATTTATAAATATTATA [XGTACX_site1901] | 9.13
40 | CATAGATACATACACGCACACACATATATATATATA [CACACA_site13] | 9.87
41 | AGAAATATCTAATTGTGTACTCAAGAAAAAGTTACG [XGTACX_site372] | 9.29
42 | TGTAGATATTATATATGTACGCATATGAAATATATA [XGTACX_site1586] | 9.09
43 | CACATACAGACATACACACACATATAGATTAATATA [CACACA_site6399] | 9.93
44 | GATTAAAATCAAAGGTGTACGCACAAATAAGTCCCA [XGTACX_site4360] | 9.3
45 | AAATTAAAAAAAAATAAATAAAAAAAAAAAAAAAAT [CACACA_negctrl_site1611] | 9.35
46 | TAAATAAATTTATACACACACACACCCATATATATA [CACACA_site849] | 10.2

Row | Sequence | gcPBM binding intensity (ln)
47 | AAGGCAAACAAACACACACACATATATACCTATATA [CACACA_site5203] | 10
48 | TTAACAAATAGACACACACACACACGCAAAAAAAAA [CACACA_site6387] | 10.2
49 | AGAAATTATAAATACCTACACACTTATCAAAATAAA [CACACA_site2264] | 9.55
50 | AAAAAAAAAAAACATACACACATACATACATATATA [CACACA_site8222] | 9.82
51 | ATTATGCACCAACACACACACACACTCCTAAAAAAT [CACACA_site8822] | 10.3
52 | TAAAAAATATAAACTGCACACACAAAAAAAAAAGAG [CACACA_site8379] | 10.2
53 | TTTTGTTATTATAAATAGTAACATTTGTGAATATAT [TGCATGCA_negctrl_site132] | 8.92
54 | TATTTTATAATTTACCGTACATTAATTGTATTATTA [XGTACX_site5722] | 9.33
55 | CCTAAATAAATGGACACACACATATATATATATATA [CACACA_site1439] | 9.49
56 | AATATAAATAAAAACACACACAATGGTACAGATATA [CACACA_site5930] | 10.1
57 | TAATCGAAACAAAGAACATGCAAACATATACCTATA [TGCATGCA_site894] | 9.6
58 | CATACACATAGACACACACACATATATACCTATATA [CACACA_site6644] | 10.1
59 | TATTGCCCTGGACACACACACATATATATATATATA [CACACA_site5389] | 9.88
60 | AAAAAAAAAAAACACACACACACACCCATATATAAA [CACACA_site1170] | 10.2
61 | AAAAAATTAAAAATCACACATAAATATATATAAAAA [CACACA_site4192] | 9.48
62 | AACATATAAAAATATGCACACACAGGAATACAAACA [CACACA_site8127] | 10.3
63 | AACAAACACAGACACACACACACACCCAAATGATTA [CACACA_site2431] | 10.2
64 | AAAAAAAATACATACACACACACACGCACATATATA [CACACA_site7645] | 10.4
65 | AAAAAAAAAAAACACACACACACACCGACACATACA [CACACA_site5576] | 10.2
66 | CCCACAGACGGACACACACACATATATATATATATA [CACACA_site4351] | 9.81
67 | CTTGTCATTGGGCACACACACATGTATAGGTTATTA [CACACA_site3058] | 9.7
68 | CACTAAAATAGACACACACACACACGGATATAAATA [CACACA_site7873] | 10.3
69 | AAGAATATTTTTTTCTGTACATATAATTTATATACG [XGTACX_site5801] | 9.13

Row | Sequence | gcPBM binding intensity (ln)
70 | TATAAAAATAAAAAAAGTACACATAAAAATATATAT [XGTACX_site5189] | 9.62
71 | GTAGAGCATAATAAAACACACACATACATACATATA [CACACA_site8217] | 9.84
72 | TTTTTTTTTTTTTTTTGTACATATATATAAAAAATA [XGTACX_site2772] | 8.49
73 | AAATAATTTGTTGACACACACACACCCATACAGATA [CACACA_site5291] | 10.1
74 | ATATAATATATATATAAACACACAAAAAAAATTATA [CACACA_site8434] | 9.63
75 | AAATAATTCAAAAAAACACACAAATTACAAAATAAA [CACACA_site269] | 9.72
76 | CATACACAGAAACACACACACATATATATATATATA [CACACA_site4519] | 9.79
77 | TCTCATAGGAAACACACACACACACCCACATATATA [CACACA_site1738] | 10.2
78 | TAAATATATATATACACACACACCAAAGCAATAGAT [CACACA_site2940] | 10.3
79 | AAAAAAAACAGACACACACACATAAATATAAATAAA [CACACA_site6214] | 9.96
80 | CAAATACATGGACACACACACATATACAGATATATA [CACACA_site5854] | 10
81 | TTTTGCGAAAAAAGGTGTACTGTAAATATATTGAGG [XGTACX_site8941] | 9.09
82 | AGGAGACTTAAAAAAAGTACAAAAAAAAAAAAAAGC [XGTACX_site1576] | 9.65
83 | TTTATATAACAACAAAATGGAAATATATATGTATGT [TGCATGCA_negctrl_site98] | 9.53
84 | ATCAAGCACGGACACACACACACACCCAGACCCCCA [CACACA_site4360] | 10.1
85 | TATAATCCATAAGAAGCACACACATATATATATATT [CACACA_site8394] | 9.76
86 | AATATTATTTAGGAGCGTACGTTTTATTTACATATT [XGTACX_site5188] | 9.4
87 | TATTTTTTATGATTAACACACACACTAATAAAAAAA [CACACA_site9370] | 9.77
88 | TATGGTAACATATGCTGTACAATATAATATGTTTAA [XGTACX_site1601] | 9.11
89 | CACATACATATATACACACACAAAATAATAAAATAA [CACACA_site2308] | 10
